Compounds without any hit were thinned out: in the full panel of roughly 79,000, 15% have a hit. No stated cut-off is given here; in the data, active means growth inhibition above about 70%; inactive means the rest.
Assays:
[1] = NCI Yeast Anticancer Drug Screen. Data for the rad50 strain (AID 155);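 further: 0% = growth of vehicle-only cultures of the same strain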; settings: S. cerevisiae rad50 strain growth inhibition; at 50.0 µM; active compounds read high
Summary of the method: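 Genetically altered yeast (DNA repair pathway); compound treatment; growth inhibition vs vehicle ctrl.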

[2] = NCI Yeast Anticancer Drug Screen. Data for the mec2-1 strain (AID 157); settings: S. cerevisiae mec2-1 strain, at 50.0 µM, active compounds read high
Summary of the method: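 Yeast mec2-1 mutant treated with compound. Readout: growth inhibition vs vehicle controls.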

[3] = NCI Yeast Anticancer Drug Screen. Data for the sgs1 mgt1 strain (AID 161);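 further: 0% = growth of cultures given vehicle only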; settings: S. cerevisiae sgs1 mgt1 strain, at 50.0 µM, active compounds read high
Summary of the method: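 Test agents were incubated with a DNA-repair-mutant yeast strain. Growth was then read and compared against vehicle-treated controls.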

[4] = NCI Yeast Anticancer Drug Screen. Data for the cln2 rad14 strain (AID 165);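 further: 0% = growth equal to vehicle treated cultures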; settings: S. cerevisiae cln2 rad14 strain, at 50.0 µM, active compounds read high
Summary of the method: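 cln2 rad14 yeast strain; compound exposure; growth inhibition read vs vehicle controls.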

[5] = NCI Yeast Anticancer Drug Screen. Data for the bub3 strain (AID 167); settings: S. cerevisiae bub3 mutant strain, at 50.0 µM, active compounds read high
Summary of the method: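 Yeast carrying a defined mutation is treated with each compound, and growth is compared with that of vehicle-exposed cells to give inhibition.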

[6] = NCI Yeast Anticancer Drug Screen. Data for the mlh1 rad18 strain (AID 175); settings: S. cerevisiae mlh1 rad18 strain growth inhibition; at 50.0 µM; active compounds read high
Summary of the method: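 Yeast w/ defined DNA-repair lesions; compound exposure; growth vs vehicle controls → % inhibition.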

Measured: growth inhibition

C[N+](C)(C)N=C1CCCCC1
inactive: [1] 10.9% | [2] -3.6% | [3] -11.3% | [4] 7.5% | [5] -2.6% | [6] -16.8%

CC(C)OC(=O)c1cc(N)ccc1Cl
inactive: [1] 29.1% | [2] 23.4% | [3] 17.4% | [4] 2.45% | [5] 38.4% | [6] 34%

Cc1cnc(N)s1
inactive: [1] 3.8% | [2] -23.9% | [3] -7.8% | [4] -24.7% | [5] -11.2% | [6] 9.45%

COc1cc(NCCCCCNC(C)C)c2nccc(C)c2c1
inactive: [1] 42.2% | [2] 43.1% | [3] 56.6% | [4] 28.6% | [5] 27.9% | [6] 50.5%

CN(C)c1ncnc2cn[nH]c12
inactive: [1] 3.6% | [2] -5.75% | [3] 0.25% | [4] 5.7% | [5] 17.4% | [6] 0.6%

COc1cc(OC)c2cnc(Cl)cc2c1
inactive: [1] 15.4% | [2] -9.1% | [3] -5.35% | [4] -41.4% | [5] -2.85% | [6] 6.6%

CCSC1C(N=[N+]=[N-])C(CO)OC1n1cnc2c(N)ncnc21 (stereo unspecified)
inactive: [1] 1.3% | [2] -3.2% | [3] 9.3% | [4] 10.9% | [5] -2% | [6] 4.7%

COC1CC2CC1C1COCC21 (stereo unspecified)
inactive: [1] 7.15% | [2] -4.05% | [3] -19.9% | [4] -12.4% | [5] -12.4% | [6] -7.6%

O=C(O)C1=CN=C(C(=O)O)NN1
inactive: [1] -24.4% | [2] -23.2% | [3] -28.8% | [4] 19.5% | [5] -4.15% | [6] -34.5%

CC(CN1CCCC1)(Oc1ccccc1)C(=O)c1ccccc1 (stereo unspecified)
inactive: [1] 16.6% | [2] -0.45% | [3] 15.1% | [4] 7.8% | [5] 10.1% | [6] 2.45%

O=C(O)c1nn(-c2ccccc2)c2c1CSc1ccccc1-2
inactive: [1] 35.5% | [2] 34.2% | [3] 25.6% | [4] 27.2% | [5] 16.9% | [6] 13.2%

O=C1C(Cl)C(c2cccc(O)c2)N1n1cnc2ccccc2c1=O (stereo unspecified)
inactive: [1] -25.1% | [2] -4.15% | [3] -7.5% | [4] -8% | [5] -19.4% | [6] -0.95%

c1ccc(-c2cc(-c3ccncc3)cc(-c3ccncc3)n2)cc1
inactive: [1] 3.85% | [2] -21% | [3] 9.4% | [4] 18.6% | [5] -1.9% | [6] -85.2%

[N-]=[N+]=Nc1ccccc1-c1ccccc1[N+](=O)[O-]
inactive: [1] 35% | [2] -6.3% | [3] 40.3% | [4] 0.4% | [5] -6.4% | [6] 28.6%

Cc1cc(=NO)cc(C)n1O
inactive: [1] 43.5% | [2] 21% | [3] 54.9% | [4] -3.3% | [5] 3.55% | [6] 7.85%

CC(=O)c1ccc(Cl)c(-n2cccc2)c1
inactive: [1] 4.2% | [2] -12.1% | [3] 13% | [4] 17.6% | [5] 17.8% | [6] -0.45%

CN1C(=O)/C(=C2\SC(=O)N(CN3CCCCC3)C2=O)c2cc(Br)ccc21
inactive: [1] -10.6% | [2] -1.2% | [3] -11.2% | [4] 10.2% | [5] -2.45% | [6] 18.1%

O=C(OCC(O)C(O)C(O)COC(=O)c1ccccc1)c1ccccc1 (stereo unspecified)
inactive: [1] -11.6% | [2] -5.05% | [3] -25.4% | [4] -23.6% | [5] -22.8% | [6] -13.1%

CCCC(=O)C(N)Cc1ccc(O)cc1 (stereo unspecified)
inactive: [1] -16.6% | [2] -10.3% | [3] 4.35% | [4] -9.35% | [5] -16.1% | [6] -1.7%

COc1ccc(S(=O)(=O)Oc2ccc(Cl)cc2)cc1
inactive: [1] -2.35% | [2] 11.6% | [3] 18.1% | [4] -234% | [5] 42.5% | [6] 9.05%

O=[N+]([O-])c1ccc(-c2nc3ncncc3[nH]2)cc1
inactive: [1] 13.2% | [2] -3.25% | [3] -0.75% | [4] 13.1% | [5] 5.05% | [6] 7.25%

CC(=O)OCc1ccc([N+](=O)[O-])cc1
inactive: [1] -1.65% | [2] 0.25% | [3] -8.8% | [4] 8.05% | [5] -6.05% | [6] 6.1%

O=NN1C2CCCCC2C2CCCCC21 (stereo unspecified)
inactive: [1] -9% | [2] 20.5% | [3] -14.7% | [4] -5.25% | [5] 26.2% | [6] 3.8%

COc1nsc2ccc(C(C)C(N)=O)cc12 (stereo unspecified)
inactive: [1] -35.5% | [2] 3.8% | [3] -9.1% | [4] -22.4% | [5] -2.25% | [6] -4.4%

CNc1ccc(Cl)cc1S(=O)(=O)c1ccccc1[N+](=O)[O-]
inactive: [1] 3.2% | [2] 16.4% | [3] 24.8% | [4] 23.3% | [5] 5.65% | [6] -7.05%

C/C(CCn1[nH]c(=O)ccc1=O)=N\N=C(N)N
inactive: [1] -13.2% | [2] -13.1% | [3] -0.65% | [4] -4.85% | [5] -1.4% | [6] 1.7%

Cc1cc(NC(=O)NC(=O)c2ccccc2N(C)C)ccc1Oc1ncc(Br)cn1
inactive: [1] -14.6% | [2] -13.8% | [3] -13.3% | [4] 12.2% | [5] -3.4% | [6] -4.45%

COc1cc2c(-c3cc(OC)c(OC)c(OC)c3)cc(C)[n+](C)c2cc1OC
inactive: [1] 6.25% | [2] -9.2% | [3] -2.3% | [4] -15% | [5] -13.3% | [6] 1.8%

C=CCN(C)C(=O)CCCCCCCC1C(CCCCCCCC)C2(Cl)C(Cl)=C(Cl)C1(Cl)C2(Cl)Cl (stereo unspecified)
inactive: [1] 30.7% | [2] 4.35% | [3] 8.6% | [4] -20.5% | [5] -1.5% | [6] -8.35%

COc1ccc(CC2(Cc3ccc(OC)cc3)CCOC2=O)cc1
inactive: [1] -23.1% | [2] -31.9% | [3] -16.1% | [4] 1.2% | [5] 2.25% | [6] -31.4%

CCOC(=O)NC(N)=O
inactive: [1] 11.3% | [2] -1.45% | [3] 14.2% | [4] -8.1% | [5] 0.4% | [6] 6.85%

CN(C(=O)/C=C/c1ccccc1)c1ccccc1
inactive: [1] 45.6% | [2] 13.4% | [3] 49.5% | [4] 27.1% | [5] 43.3% | [6] 32.4%

N#Cc1nc(Nc2cccc3ccccc23)sc1N
inactive: [1] 8.2% | [2] 14.8% | [3] 20.9% | [4] 12.1% | [5] 15.7% | [6] 51.1%

CC(=O)OCC(C)Cc1ccccc1 (stereo unspecified)
inactive: [1] 6.35% | [2] 13.8% | [3] -0.25% | [4] 8.2% | [5] 1.9% | [6] -2.25%

Cn1nc2ccc3nccc(NCCNCCO)c3c2n1
inactive: [1] -3.65% | [2] -8.8% | [3] -4.65% | [4] 7.4% | [5] -4.8% | [6] -9.65%

COC(=O)CN(c1ccc(C#N)c2ccccc12)S(=O)(=O)c1ccccc1
inactive: [1] 32.4% | [2] -2.35% | [3] 3.7% | [4] -4.9% | [5] 4.25% | [6] 1.45%

CC1CNC(=S)N(c2cccc3ccccc23)C1=O (stereo unspecified)
inactive: [1] -4.8% | [2] -1% | [3] -3.7% | [4] -5% | [5] -9.35% | [6] 4.2%

CCCOC(=O)/C=C(\Cl)C(=O)OCCC
inactive: [1] -0.95% | [2] 4.15% | [3] 0.65% | [4] -23.2% | [5] -45.6% | [6] -5.8%

CC(=O)Nc1ccc(Br)cc1
inactive: [1] 0.85% | [2] -5.6% | [3] -18.4% | [4] -34% | [5] -17.1% | [6] 0.1%

CCCC[N+](C)(C)CC[N+](C)(C)CCCC
inactive: [1] 4.25% | [2] -14.9% | [3] -10% | [4] -36.3% | [5] -1.4% | [6] -16.2%

CNCCCc1cc(-c2ccc([N+](=O)[O-])cc2)n[nH]1
inactive: [1] -1.55% | [2] 0.5% | [3] -3.25% | [4] 12.6% | [5] 13.6% | [6] 6.6%
